In the library only some 10% were active in any assay of this set; here they are far more common.
L3MBTL1 inh – inhibitors of human L3MBTL1; hit rate 0.66% among 230,000; Q9Y468; Potency, µM (top dose mostly 57.1 µM), without a hit: at the top dose activity, negative = inhibition, most hits filed as inhibitors; AlphaScreen L3MBTL1–H3K9me1 peptide binding; also: % is scaled to controls: 0 for no effect and ±100 for the full control effect; nearly all actives have a fitted effect of over 60% in size
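L3MBTL1 50 nM + b-AHA-H3(1-15)K9me1 75 nM, 30 min RT; compound added, 30 min RT; streptavidin donor/Ni-chelate acceptor beads 10 ug/mL each final, 30 min RT dark; AlphaScreen read.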
G9a inh – inhibitors of human histone lysine methyltransferase G9a; Q96KQ7; G9a H3K9 monomethylation, AlphaScreen, 2 h; Potency, µM (doses to about 102 µM), for the others: at the top dose activity, negative = inhibition, usual class: inhibitors; hit rate 8.8% among 350,000; AID 504332; also: % is scaled to controls: 0 for no effect and ±100 for the full control effect; nearly all actives have a fitted effect of over 75% in size
Target sequence (Q96KQ7 913-1193 limits assumed): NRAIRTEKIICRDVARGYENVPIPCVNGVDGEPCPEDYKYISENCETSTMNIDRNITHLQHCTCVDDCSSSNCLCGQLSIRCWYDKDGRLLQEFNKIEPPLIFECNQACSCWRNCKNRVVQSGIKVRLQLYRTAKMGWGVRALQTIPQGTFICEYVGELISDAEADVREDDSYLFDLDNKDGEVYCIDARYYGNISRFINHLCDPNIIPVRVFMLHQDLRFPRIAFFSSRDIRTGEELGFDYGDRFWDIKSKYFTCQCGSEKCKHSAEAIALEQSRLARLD
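Signal arises when biotinylated H3K9 peptide, once monomethylated, bridges streptavidin donor and antibody-captured acceptor beads. Enzyme at 20 nM was preincubated 15 min with test compounds; peptide 500 nM and SAM 20 uM then reacted for 2 h.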
BAZ2B block – BAZ2B (human) inhibition; Potency, µM (highest dose often 114 µM), without a hit: at the highest dose activity change, negative = inhibition, most hits filed as inhibitors; hit rate 4.4% among 360,000; Q9UIF8; AlphaScreen BAZ2B-H3K14Ac peptide displacement; also: % is scaled to controls: 0 for no effect and ±100 for the full control effect; nearly all actives have a fitted effect of over 60% in size
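AlphaScreen displacement of biotin-H3(5-23)K14Ac peptide (50 nM final) from BAZ2B (50 nM final) in PBS pH 7.4, 0.01% Tween-20; complex preformed 30 min RT, then compounds (top 110 uM) 30 min RT, beads 20 min dark.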
HP1b binding inh – HP1-beta chromodomain-methylated histone interaction inhibition | Potency, µM (series often up to 114 µM), for inactives: at the highest dose activity change, negative = inhibition, most hits filed as inhibitors | AlphaScreen HP1-beta / biotin-H3K9me3 peptide binding | P83916 | hit rate 0.56% among 390,000; also: nearly all actives have a fitted effect of over 70% in size
Target sequence (P83916 whole entry, looked up): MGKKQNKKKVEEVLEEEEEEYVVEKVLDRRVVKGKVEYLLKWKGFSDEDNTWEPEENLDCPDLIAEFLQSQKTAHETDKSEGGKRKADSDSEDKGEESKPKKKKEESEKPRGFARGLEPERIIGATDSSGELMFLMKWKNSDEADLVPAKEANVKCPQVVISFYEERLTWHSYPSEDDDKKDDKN
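Compound inhibition of the preformed complex between 50 nM HP1-beta and 50 nM biotinylated H3K9me3 peptide was read by AlphaScreen. Buffer was PBS pH 7.4 with 0.01% Tween-20. Incubations ran 30 min at room temperature, with 10 ug/mL donor/acceptor beads.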
GLS inh – inhibitors of human glutaminase (GLS). O94925. GLS enzymatic activity, qHTS titration. Potency, µM (series often up to 45.5 µM), inactives show at the highest dose activity change, negative = inhibition, most hits filed as inhibitors. hit rate 0.21% among 410,000. AID 624170; also: % is scaled to controls: 0 for no effect and ±100 for the full control effect
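hKGA in 45 mM KH2PO4 (pH 8.2), 0.02% Tween-20 with compound, then 1mM L-Glutamine (stock as added) plus glutamate oxidase/HRP/Amplex red coupling mix. Fluorescence read initially and after 30 min at RT; signal change reflects glutamate formation.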
JMJD2A Tudor – JMJD2A Tudor domain (human) inhibition. O75164. AlphaScreen JMJD2A-Tudor / H3K4me3 peptide binding. Potency, µM (top dose mostly 114 µM), for the others: at the top dose activity change, negative = inhibition, most hits filed as inhibitors. hit rate 4.4% among 390,000. AID 504339; also: % is scaled to controls: 0 for no effect and ±100 for the full control effect; nearly all actives have a fitted effect of over 50% in size
* = called active by the depositor; ? = inconclusive; · = no result given; [ ] = dose if it differs, or a comment. Calls follow the shape of the dose curve; as a rule, active = well fitted curve in the direction sought with a large enough effect; inconclusive = small, poorly fitted or top-dose-only effect, or another doubt; inactive = no such curve, though single readings can be large; an effect the other way counts as inactive or inconclusive. Potency is read from the fitted curve at half-maximal effect.

SMILES	L3MBTL1 inh	G9a inh	BAZ2B block	HP1b binding inh	GLS inh	JMJD2A Tudor
O=C(O)CN1C(=O)SC(Nc2ccc(C(=O)O)cc2)C1=O (stereo not given)	·	?	?	34.9%	-1.2%	-4.2%
NNc1nc(-c2ccccc2)cs1	-9.8%	22.4µM*	?	12.2%	7.7%	?
COc1cccc(C2C(C(=O)c3ccc(C)o3)=C(O)C(=O)N2c2cc(C)on2)c1 (stereo not given)	·	44.7µM*	?	12.0%	6.3%	-12.3%
COCCN(CCOC)c1ncc(Cl)c(C(=O)c2c(C)cc3ccccn23)n1	-3.1%	39.8µM*	-3.8%	-5.9%	4.6%	-19.6%
Cc1cc(NC(=O)CSc2ccc3nnc(-c4ccc(F)cc4)n3n2)no1	-0.6%	79.4µM*	-21.3%	-1.9%	-2.3%	-8.6%
CCOC(=O)C1CCN(C(=O)Cc2ccc(-c3ccccc3)cc2)CC1	34.8%	·	41.6%	23.4%	-4.5%	-7.6%
Cc1ccc(C)c(Cn2nnc3c(=O)[nH]c(C(=O)NCC4CCCO4)nc32)c1 (stereo not given)	6.9%	-10.0%[59 µM]	-4.4%	18.3%	-2.4%	?
CC(=O)N1N=C(c2c(-c3ccccc3)c3cc(C)ccc3[nH]c2=O)CC1c1ccco1 (stereo not given)	-13.8%	?	?	6.0%	-1.6%	?
Cn1c(-c2ccccc2)cnc1SCC(=O)N1CCCc2ccccc21	-7.5%	?	44.7µM*	?	11.4%	?
COc1ccc(-c2ccc(=O)n(CC(=O)NCc3ccco3)n2)cc1	-9.7%	?	?	0.2%	-16.6%	?
COc1ccc2c(c1)CCc1sc(NC(=O)c3cccc(Br)c3)nc1-2	·	10µM*	-0.5%	-13.7%	5.2%	?
Cc1ccccc1CCNC(=O)c1cc2cc(S(=O)(=O)N3CCCCC3)ccc2n1C	·	-7.3%[59 µM]	3.8%	20.7%[57 µM]	9.0%	-15.9%
CCOC(=O)C1CCN(Cc2cn[nH]c2-c2ccccc2)CC1	0.3%	7.94µM*	?	?	-5.3%	3.16µM*
COc1cc2[nH]c(=S)nc(NCc3cccs3)c2cc1OC	·	28.2µM*	2.4%	29.1%	-16.4%	-12.8%
CCOC(=O)c1c(NC(=O)Nc2ccc(F)cc2)sc(C(=O)N(C)C)c1C	·	-7.6%[59 µM]	1.5%	15.4%	7.4%	-10.6%
Cc1cccc(OCC(=O)Nc2c(C(=O)N3CCN(c4ccccc4F)CC3)oc3ccccc23)c1	·	?	-29.0%	20.8%	-4.9%	-30.5%
CC(C)Cn1c(CN2CCN(c3cccc(Cl)c3)CC2)nc2c1c(=O)[nH]c(=O)n2C	·	-31.5%[59 µM]	-1.2%	45.9%	2.4%	?
COc1ccc(C(C)C)cc1S(=O)(=O)NCCc1c(C)[nH]c2c(Cl)cccc12	·	?	28.2µM*	-11.8%	4.7%	?
O=C(O)CSCc1nc2scc(-c3ccccc3)c2c(=O)[nH]1	-0.2%	50.1µM*	-24.2%	11.5%	-9.9%	-4.7%[57.1 µM]
C#CCOCCOCCOCCNc1nc(N2CCN(C(=O)Cn3cc(CCO)nn3)CC2)nc(N2CCN(C(=O)[C@H]([C@@H](C)O)n3cc(CCCCN)nn3)CC2)n1	7.9%	79.4µM*	-7.9%	18.5%	-1.5%	-15.3%
CCOCCCNC(=O)C(c1ccc(Cl)cc1)N(Cc1ccc2c(c1)OCO2)C(=O)c1ccccc1O (stereo not given)	·	4.1%[59 µM]	-2.9%	23.3%	-0.8%	-13.3%
Cc1nc2nc(SCC(=O)O)nn2c(C)c1Cc1c(F)cccc1Cl	·	11.2µM*	2.0%	46.4%	?	-11.7%
CCOc1cccc(C2C=C(c3ccc4c(c3)OCO4)NC(c3cccc(Br)c3)N2)c1O (stereo not given)	·	·	·	17.8%[57 µM]	·	1.5%[57.1 µM]
COc1cccc(N2CCN(c3ncnc4c3[nH]c3ccc(F)cc34)CC2C)c1 (stereo not given)	-21.1%	17.8µM*	?	?	10.9%	?
CCC(=O)[C@@]1(C)[C@H](C)C[C@@H]2[C@@H]3CCC4=CC(=O)C=C[C@@]4(C)[C@H]3[C@H](O)C[C@]21C	·	12.0%[21.5 µM]	·	·	-17.5%[20 µM]	·
CCc1ccc(NC(=O)CC2C(=O)N(c3cccc(C)c3)C(=O)N2Cc2cccc(OC)c2)cc1 (stereo not given)	·	-7.8%[59 µM]	-9.5%	16.4%	1.5%	-29.0%

High-throughput results as filed in PubChem.
